According to PubChem BioAssay (Tox21):
Inconclusive results are not listed. Activity calls are given as the source filed them. Unless noted, the call rests on the fitted dose curve; in most records, active means well fitted curve in the direction sought with a large enough effect in the repeat runs; inconclusive means weak or mixed curves; inactive means no such curve, though single readings can be large; an effect the other way counts as inactive or inconclusive.

How the values were obtained:
[1] = qHTS assay to identify small molecule agonists of the vitamin D receptor (VDR) signaling pathway - cell viability counter screen (AID 743224); further: series mostly up to about 63 µM; on the % scale 0 is the no-effect control and ±100 the full control effect; nearly all actives have a fitted effect of over 50% in size
Outline: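 Counter screen for cytotoxicity: VDR-bla cells at 2,000 cells/well, 16 h compound exposure, then CellTiter-Glo luminescence after the beta-lactamase measurement.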

[2] = qHTS assay to identify small molecule antagonists of the vitamin D receptor (VDR) signaling pathway - cell viability counter screen (AID 743225); further: on the % scale 0 is the no-effect control and ±100 the full control effect; nearly all actives have a fitted effect of over 50% in size
Outline: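 Read-out: CellTiter-Glo luminescence measured 30 min after reagent addition at room temperature. Cells were VDR-bla HEK 293T exposed 16 h at 37C, 5% CO2, to compound with 3 nM final calcitriol agonist.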

[3] = qHTS assay to identify small molecule agonists of the NFkB signaling pathway (AID 1159509; active means well fitted curve in the direction sought with a large enough effect in the signal ratio in the repeat runs, not every such curve was filed as active; the % refers to the signal ratio; further: series mostly up to about 61 µM; on the % scale 0 is the no-effect control and ±100 the full control effect)
Outline: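 Readout: FRET fluorescence, 405 nm excitation, 460/530 nm emission; beta-lactamase expression disrupts FRET. Cells: ME-180 stably carrying NF-kB-driven bla reporter. Compound exposure 5 hr, 37 C, 5% CO2.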

[4] = qHTS assay to identify small molecule agonists of the NFkB signaling pathway - cell viability counter screen (AID 1159515; calls by dose curve; further: series mostly up to about 61 µM; on the % scale 0 is the no-effect control and ±100 the full control effect; nearly all actives have a fitted effect of over 55% in size)
Outline: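 Counter screen run alongside the NFkB-bla agonist assay: ME-180 reporter cells exposed to compounds for 5 hr, then lysed with CellTiter-Glo in the same wells. Luminescence, read after 30 min, reflects viable cells.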

[5] = qHTS assay to identify small molecule agonists of the endoplasmic reticulum stress response signaling pathway (AID 1159516; active means well fitted activation curve with a large enough effect in the signal ratio in the repeat runs, not every such curve was filed as active; the % refers to the signal ratio; further: on the % scale 0 is the no-effect control and ±100 the full control effect)
Outline: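 For this screen, HeLa cells stably carrying beta-lactamase under the ER stress response element received test compounds, positive controls or DMSO for 5 hr at 37 C; B/G FRET substrate was then added and dual-wavelength emission recorded.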

[6] = qHTS assay to identify small molecule agonists of the endoplasmic reticulum stress response signaling pathway - cell viability counter screen (AID 1159517; calls by dose curve; further: series mostly up to about 61 µM; on the % scale 0 is the no-effect control and ±100 the full control effect; nearly all actives have a fitted effect of over 50% in size)
Outline: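 After overnight attachment, ESRE-bla HeLa cells were treated with Tox21 library compounds for 5 hr. CellTiter-Glo luminescence, read 30 min post-addition at room temperature, reported viability.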

[7] = qHTS assay to identify small molecule antagonists of the retinoid-related orphan receptor gamma (ROR-gamma) signaling pathway - cell viability counter screen (AID 1159520); further: on the % scale 0 is the no-effect control and ±100 the full control effect; nearly all actives have a fitted effect of over 50% in size
Outline: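 Cytotoxicity was read from cellular ATP (CellTiter-Glo luminescence) after 16 hr at 37 C with 1 uM doxycycline induction. The inducer was added 2 hr after compound transfer to Tet-on ROR gamma CHO cells.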

[8] = target: Nuclear receptor ROR-gamma (Homo sapiens) (UniProt P51449); assay: qHTS assay to identify small molecule antagonists of the retinoid-related orphan receptor gamma (ROR-gamma) signaling pathway (AID 1159521)
Outline: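 CHO Tet-on RORγ, RORE-luc reporter. Cpd 2 h pre-incubation, then dox hyclate 1 uM final, 16 h, 37 C/5% CO2. ONE-Glo luminescence; decrease = antagonist.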

[9] = qHTS assay to identify small molecule agonists of the AP-1 signaling pathway - cell viability counter screen (AID 1159525; calls by dose curve; further: nearly all actives have a fitted effect of over 55% in size)
Outline: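 Intracellular ATP by Cell Titer Glo luminescence (30 min, RT) in the same ME-180 AP-1-bla wells after the 5 h compound exposure at 37 °C. Normalised to tetra n-octyl ammonium bromide and DMSO controls.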

[10] = qHTS assay to identify small molecule agonists of the AP-1 signaling pathway (AID 1159526; calls by dose curve; further: on the % scale 0 is the no-effect control and ±100 the full control effect)

c1ccc(-c2ccc(-c3ccccc3)cc2)cc1
inactive: outcome [1] | outcome [2] | outcome [3] | outcome [4] | outcome [5] | outcome [6] | activity, negative = cytotoxicity [7] 4.58% [at 19 µM] | activity change, negative = inhibition [8] 98.3% [at 19 µM] | viability change, negative = cytotoxic [9] 1.74% [at 15.8 µM] | activation [10] -13.1% [at 15.8 µM]

O=C(O)c1cc(C(=O)O)c(C(=O)O)cc1C(=O)O
inactive: outcome [1] | outcome [2] | outcome [3] | outcome [4] | outcome [5] | outcome [6] | Potency [7] | Potency [8] | outcome [9] | Potency [10]

CC1(C)CC(O)CC(C)(C)N1[O]
inactive: outcome [1] | outcome [2] | outcome [3] | outcome [4] | outcome [5] | outcome [6] | Potency [7] | Potency [8] | outcome [9] | Potency [10]

O=C(O)c1cccnc1Nc1cccc(C(F)(F)F)c1
inactive: outcome [1] | outcome [2] | outcome [3] | outcome [4] | outcome [5] | outcome [6] | Potency [7] | Potency [8] | outcome [9] | Potency [10]

CCOc1ccc2c(c1)C(C)CC(C)(C)N2 (stereo not given)
inactive: outcome [1] | outcome [2] | outcome [3] | outcome [4] | outcome [5] | outcome [6] | Potency [7] | Potency [8] | outcome [9] | Potency [10]

CCCCCCCCCCCCN1CCOCC1
inactive: outcome [1] | outcome [2] | outcome [3] | outcome [4] | outcome [5] | outcome [6] | Potency [7] | Potency [8] | outcome [9] | Potency [10]

C=CC(C)CCC=C(C)C (stereo not given)
inactive: outcome [1] | outcome [2] | outcome [3] | outcome [4] | outcome [5] | outcome [6] | Potency [7] | Potency [8] | outcome [9] | Potency [10]

CCc1ccc(C(=O)C(C)CN2CCCCC2)cc1 (stereo not given)
inactive: outcome [1] | outcome [2] | outcome [3] | outcome [4] | outcome [5] | outcome [6] | Potency [7] | Potency [8] | outcome [9] | Potency [10]

CC(C)(C(=O)O)c1ccc(C(O)CCCN2CCC(C(O)(c3ccccc3)c3ccccc3)CC2)cc1 (stereo not given)
inactive: outcome [1] | outcome [2] | outcome [3] | outcome [4] | outcome [5] | outcome [6] | Potency [7] | Potency [8] | outcome [9] | Potency [10]

CCCCCCCCCCCCSCCOCCO
inactive: outcome [1] | outcome [2] | outcome [3] | outcome [4] | outcome [5] | outcome [6] | Potency [7] | Potency [8] | outcome [9] | Potency [10]

COc1ccc(/C=C/c2cc(OC)cc(=O)o2)cc1
inactive: outcome [1] | outcome [2] | outcome [3] | outcome [4] | outcome [5] | outcome [6] | Potency [7] | Potency [8] | outcome [9] | Potency [10]

OCCOc1cccc(OCCO)c1
inactive: outcome [1] | outcome [2] | outcome [3] | outcome [4] | outcome [5] | outcome [6] | Potency [7] | Potency [8] | outcome [9] | Potency [10]
